Compound activity: PubChem, National Center for Advancing Translational Sciences (NCATS)
This is a sample that favours compounds with a hit; in the whole collection about 19% have one here.
Pf growth 96h – P. falciparum growth inhibition at 96 hour, primary screen for plastid delayed-death inhibitors. P. falciparum luciferase reporter growth, 96 h. Potency, µM (highest dose often 28.7 µM), without a hit: at the top dose activity change, negative = inhibition, hits mostly inhibitors. 320,000 tested, 6.9% active. AID 504834; also: potency is read from the fitted curve at half-maximal effect; % is scaled to controls: 0 for no effect and ±100 for the full control effect
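Cell-based qHTS: luciferase-tagged P. falciparum in erythrocytes (2% hematocrit, 0.05% parasitemia final) incubated with compounds for 96 hours, 37 C, 5% CO2; luciferase detection reagent then added and luminescence measured.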
Shiga toxin inh – blocks Shiga toxin action in Vero cells; Vero cells, Shiga toxin protein synthesis inhibition reporter; inhibition, % at 38.7 µM; 290,000 tested, 9.2% active; in the data active = inhibition mostly above about 28%, no sharp cut-off; inactive = mostly below about 43%; also: 0% is about no effect
Lassa entry inh – inhibitors of Lassa virus binding or cell entry. Lassa virus pseudotype entry inhibition, cell reporter. Potency, µM (highest dose often 37.9 µM), without a hit: top-dose activity change, negative = inhibition, usual class: inhibitors. 300,000 tested, 1.2% active. AID 540256; calls by dose curve; tested in HEK293 cells; also: potency is read from the fitted curve at half-maximal effect; % is scaled to controls: 0 for no effect and ±100 for the full control effect; nearly all actives have a fitted effect of over 50% in size
Marburg entry inh – blocks Marburg virus binding to or entry into cells | Marburg virus pseudotyped entry inhibition, cell reporter | Potency, µM (top dose mostly 37.8 µM), for the others: top-dose activity change, negative = inhibition, hits mostly inhibitors | 300,000 tested, 1.8% active; calls by dose curve; tested in HEK293 cells; also: potency is read from the fitted curve at half-maximal effect; % is scaled to controls: 0 for no effect and ±100 for the full control effect
Cycloheximide cs – counter-screen hit for Shiga toxin inhibitors, cycloheximide | cell reporter, cycloheximide protein synthesis inhibition counterscreen | max response, % | 300,000 tested, 12% active | AID 2314; in the data active = max response mostly above about 13%, no sharp cut-off; inactive = mostly below about 14%; also: read at 38.3 µM for the half of the compounds with a filed dose; 0% is about no effect
Pf growth 48h – inhibits P. falciparum growth in the first generation, 48 h; P. falciparum luciferase growth in erythrocytes, 48 h; Potency, µM (titrated, usually from 28.7 µM), inactives show top-dose activity change, negative = inhibition, hits mostly inhibitors; 310,000 tested, 5.9% active; AID 504832; also: potency is read from the fitted curve at half-maximal effect; % is scaled to controls: 0 for no effect and ±100 for the full control effect
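Read-out is firefly luciferase luminescence from an integrated reporter in P. falciparum, so falling signal marks reduced parasite growth. Infected erythrocytes were at 2% hematocrit and 0.1% parasitemia (final) in Albumax-supplemented RPMI 1640.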
Active calls of the source: *; [ ] = dose if it differs, or a comment. Unless noted, calls follow the shape of the dose curve; as a rule, active = well fitted inhibition curve with a large enough effect; inconclusive = small, poorly fitted or top-dose-only effect, or another doubt; inactive = no such curve, though single readings can be large or run the other way.

Screening Cc1cc(C(=O)CN2C(=O)NC3(CCCCC3)C2=O)c(C)n1Cc1ccco1 returned Pf growth 96h 4.1%, Shiga toxin inh 88.7*, Lassa entry inh inconclusive, Marburg entry inh inconclusive, Cycloheximide cs 40.8* and Pf growth 48h 55.8%.
Screening O=C(CCC1CCN(C(=O)c2ccco2)CC1)NCc1ccc(F)cc1 returned Pf growth 96h inconclusive, Shiga toxin inh -10.3, Lassa entry inh 1.0%, Marburg entry inh 6.7%, Cycloheximide cs -1.3 and Pf growth 48h -17.0%.
Screening CCOC(=O)c1nc(C)n(-c2ccc([N+](=O)[O-])cc2)n1 returned Pf growth 96h 0.1%, Shiga toxin inh -3.1, Lassa entry inh inconclusive, Marburg entry inh -3.6%[46.1 µM], Cycloheximide cs 13.5 and Pf growth 48h 50.4%.
For CC1CCCN(CCOCCOc2ccc(Br)cc2Cl)C1 (centres undefined) the results were Pf growth 96h 13.6%, Shiga toxin inh -10.6, Lassa entry inh inconclusive, Marburg entry inh 15.8µM*, Cycloheximide cs -2.0 and Pf growth 48h inconclusive.
Screening C=CCn1c(SCC(=O)N(C)CC(=O)Nc2ccc(C)cc2)nnc1-c1ccncc1 returned Lassa entry inh 7.3%[46.1 µM] and Marburg entry inh 14.4%[46.1 µM].
CC(=O)c1ccc(NC(=O)CSc2nc3nn(-c4ccccc4)c(=O)c-3c3n2CCCCC3)cc1 was read as Lassa entry inh -0.9% and Marburg entry inh 23.8%.
For CCSc1ccc(-c2cccc([N+](=O)[O-])c2)nn1 the results were Pf growth 96h 61.6%, Shiga toxin inh active, Lassa entry inh 22.3%, Marburg entry inh 23.0%[46.1 µM], Cycloheximide cs 52.7* and Pf growth 48h 134.4%.
For CCN(CC)c1nc(OCCNC(=O)Nc2ccccc2)nc(N(CC)CC)n1 the results were Shiga toxin inh -7.2, Lassa entry inh inconclusive, Marburg entry inh inconclusive, Cycloheximide cs -0.2 and Pf growth 48h inconclusive.
`Cc1cc(C)nc(NC(=O)c2cc(-c3ccc(C)s3)nc3ccccc23)c1` gave Pf growth 96h -83.4%, Shiga toxin inh 1.3, Lassa entry inh 0.3%, Marburg entry inh -24.4%, Cycloheximide cs 10.0 and Pf growth 48h inconclusive.
`COc1ccc(-c2noc(N3CCC(C(=O)Nc4ccc(F)cc4Cl)CC3)n2)cc1` gave Lassa entry inh -0.2%[46.1 µM].
O=C(Nc1ccc(Cl)cc1)N1CCC(c2nc(-c3ccccc3Cl)no2)CC1 was read as Shiga toxin inh 9.7, Lassa entry inh -43.7%, Marburg entry inh inconclusive, Cycloheximide cs 15.1 and Pf growth 48h 1.85µM*.
For Cc1csc(N)n1 the results were Pf growth 96h -25.2%, Shiga toxin inh -6.4, Lassa entry inh 1.6%, Marburg entry inh 17.1%, Cycloheximide cs -3.1 and Pf growth 48h 21.2%.
For Clc1ccc(-c2noc(CN3CCOCC3)n2)cc1 the results were Pf growth 96h 49.6%, Shiga toxin inh 68.5*, Lassa entry inh inconclusive, Marburg entry inh 9.4%, Cycloheximide cs 56.6* and Pf growth 48h 402.3%.
For CC(=O)Nc1sc2c(c1C(c1ccccn1)N1CCN(C)CC1)CCCC2 (centres undefined) the results were Pf growth 96h inconclusive, Shiga toxin inh -10.8, Lassa entry inh -3.0%[46.1 µM], Marburg entry inh -15.2%[46.1 µM], Cycloheximide cs -6.4 and Pf growth 48h -25.1%.
For COc1ccc(Nc2cc(Nc3cccc(OC)c3)ncn2)cc1 the results were Pf growth 96h inconclusive, Shiga toxin inh 56.0*, Lassa entry inh 1.9%, Marburg entry inh -9.1%, Cycloheximide cs 53.9* and Pf growth 48h -23.5%.
For O=[N+]([O-])c1ccc(CNCc2cc(Cl)ccc2O)cc1 the results were Pf growth 96h inconclusive and Pf growth 48h 11.7µM*.
Screening Cc1sc2ncnc(Sc3nnnn3-c3ccccc3)c2c1C returned Pf growth 96h 34.6%, Shiga toxin inh -13.2, Lassa entry inh inconclusive, Marburg entry inh inconclusive, Cycloheximide cs -6.2 and Pf growth 48h 4.65µM*.
`COc1ccc2[nH]c3c(c2c1)CCN1C(=O)N([C@@H](C)C(=O)NCCc2ccc(OC)c(OC)c2)C(=O)[C@]31C` gave Pf growth 96h 10.4µM*, Shiga toxin inh -3.6, Cycloheximide cs -2.1 and Pf growth 48h inconclusive.
